Sfp PPTase inh: blocks B. subtilis Sfp PPTase activity. Q9F4F7. Biochemical Sfp PPTase activity, qHTS. Potency, µM, for inactives: largest response in the series, negative = inhibition, actives largely listed as inhibitors. hit rate 3.5% among 310,000. AID 1490;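 note: the enzyme is Sfp with the accession as filed and its product quenches rhodamine fluorescence; 0% = enzyme reaction without inhibitor and -100% = no enzyme wells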
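With Hepes-Na pH 7.6 buffer containing 10 mM MgCl2, Sfp (15 nM) modified BHQ-2-YbbR (12.5 uM) using rhodamine-CoA (5 uM). Two reads 30 minutes apart at 525/598 nm yielded each well's rate.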
JMJD2A Tudor inh: blocks the human JMJD2A Tudor domain; O75164; AlphaScreen JMJD2A-Tudor / H3K4me3 peptide binding; Potency, µM (doses to about 114 µM), for the others: top-dose activity change, negative = inhibition, most hits filed as inhibitors; hit rate 4.4% among 390,000; AID 504339; note: % is set by controls: 0 for no effect and ±100 for the full control effect; nearly all actives have a fitted effect of over 50% in size
HP1b binding inh: blocks HP1-beta chromodomain binding to methylated histone tails; Potency, µM (doses to about 114 µM), without a hit: at the top dose activity change, negative = inhibition, hits mostly inhibitors; AlphaScreen HP1-beta / biotin-H3K9me3 peptide binding; hit rate 0.56% among 390,000; note: nearly all actives have a fitted effect of over 70% in size
Target sequence (P83916 whole entry, looked up): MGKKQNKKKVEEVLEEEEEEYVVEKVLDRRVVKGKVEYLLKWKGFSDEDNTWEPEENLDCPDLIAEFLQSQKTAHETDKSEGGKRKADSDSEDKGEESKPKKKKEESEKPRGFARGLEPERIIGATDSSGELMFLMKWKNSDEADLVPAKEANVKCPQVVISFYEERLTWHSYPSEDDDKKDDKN
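Compound inhibition of the preformed complex between 50 nM HP1-beta and 50 nM biotinylated H3K9me3 peptide was read by AlphaScreen. Buffer was PBS pH 7.4 with 0.01% Tween-20. Incubations ran 30 min at room temperature, with 10 ug/mL donor/acceptor beads.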
BAZ2B inh: inhibitors of human BAZ2B bromodomain; Q9UIF8; AlphaScreen BAZ2B-H3K14Ac peptide displacement; Potency, µM (top dose mostly 114 µM), without a hit: at the top dose activity change, negative = inhibition, actives largely listed as inhibitors; hit rate 4.4% among 360,000; note: % is set by controls: 0 for no effect and ±100 for the full control effect; nearly all actives have a fitted effect of over 60% in size
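Compounds, titrated to a top concentration of 110 uM, were incubated 30 min at room temperature with preformed BAZ2B/acetyl-K14 H3 peptide complex (50 nM each). Proximity signal was measured by AlphaScreen after 20 min with beads.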
G9a block: G9a (human) methyltransferase inhibition. Q96KQ7. G9a H3K9 monomethylation, AlphaScreen, 2 h. Potency, µM (doses to about 102 µM), for the others: top-dose activity, negative = inhibition, most hits filed as inhibitors. hit rate 8.8% among 350,000. AID 504332; note: % is set by controls: 0 for no effect and ±100 for the full control effect; nearly all actives have a fitted effect of over 75% in size
Target sequence (Q96KQ7 913-1193 limits assumed): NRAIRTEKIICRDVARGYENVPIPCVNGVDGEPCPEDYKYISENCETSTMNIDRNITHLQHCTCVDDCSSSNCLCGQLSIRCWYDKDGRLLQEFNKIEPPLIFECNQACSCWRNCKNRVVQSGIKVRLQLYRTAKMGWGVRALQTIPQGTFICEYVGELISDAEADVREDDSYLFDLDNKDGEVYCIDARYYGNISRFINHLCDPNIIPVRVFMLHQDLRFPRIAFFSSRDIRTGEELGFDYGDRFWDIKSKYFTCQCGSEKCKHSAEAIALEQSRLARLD
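Methyltransferase reactions run at room temperature for 2 h (20 nM enzyme, 500 nM biotin-H3K9 peptide, 20 uM SAM) after a 15 min compound preincubation; product detected by AlphaScreen beads and anti-H3K9me1 antibody.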
L3MBTL1 block: blocks human L3MBTL1. Q9Y468. AlphaScreen L3MBTL1–H3K9me1 peptide binding. Potency, µM (doses to about 57.1 µM), inactives show top-dose activity, negative = inhibition, hits mostly inhibitors. hit rate 0.66% among 230,000. AID 485360; note: % is set by controls: 0 for no effect and ±100 for the full control effect; nearly all actives have a fitted effect of over 60% in size
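AlphaScreen assay: L3MBTL1 (50 nM final) was preincubated 30 min at room temperature with biotinylated H3(1-15)K9me1 peptide (75 nM final), then 30 min with library compounds; streptavidin donor and nickel chelate acceptor beads (10 ug/mL final) added, 30 min dark.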
* = called active by the depositor; u = inconclusive; x = no result given; [ ] = remark or other dose. Rows were chosen to be rich in hits. Some 12% of all compounds tested hit in one or more screens of this group. Calls come from the whole dose curve; as a rule, active = well fitted curve in the direction sought with a large enough effect; inconclusive = small, poorly fitted or top-dose-only effect, or another doubt; inactive = no such curve, though single readings can be large; an effect the other way counts as inactive or inconclusive. Potency is the fitted concentration of half-maximal effect.

SMILES | Sfp PPTase inh | JMJD2A Tudor inh | HP1b binding inh | BAZ2B inh | G9a block | L3MBTL1 block
COc1cccc([C@@H]2Oc3ccc(Br)cc3C(=O)[C@H]2OC(=O)Nc2cc(OC)c(OC)c(OC)c2)c1 | 9% | x | x | x | x | x
CCCc1nnc(NC(=O)Cn2c(=O)oc3cc(Br)ccc32)s1 | u | -6% | 6% | -9% | 28µM* | x
O=C(O)c1cccc(-c2ccc(/C=C3/SC(=Nc4ccccc4)N(Cc4cccnc4)C3=O)o2)c1 | 50µM* | 45µM* | u | 50µM* | 32µM* | x
COCCCNS(=O)(=O)c1cc2c3c(c1)C(C)C(=O)N3CCC2 (stereo not drawn) | 2% | 4% | 32% | 3% | 0% | x
CCOC(=O)C1CCN(C(c2cc3ccc(C)cc3[nH]c2=O)c2nnnn2C2CCCCC2)CC1 (stereo not drawn) | 35µM* | -18% | 7% | -5% | 22µM* | 0%
CC1CCC(C(=O)O)NC1c1ccc(-c2ccco2)cc1 (stereo not drawn) | 10% | x | x | x | x | x
COc1ccc(C(=O)NCc2nnc(SCC(=O)Nc3nnc(C)s3)o2)cc1 | u | -10% | 32% | 0% | 35µM* | 7%
CC(C)=NNc1nc(-c2ccc(N3C(=O)CCC3=O)cc2)cs1 | 20µM* | -13% | 13% | u | u | 0%
O=C(Cc1ccccc1)Nc1nnc2n1CCS2 | x | 50µM* | 12%[57 µM] | 79µM* | 10µM* | x
Cc1cc(NS(=O)(=O)c2ccccc2)ccc1NS(=O)(=O)c1ccccc1 | x | 1% | 18%[57 µM] | x | x | x
O=C(O)COc1ccc(/C=N/NC(=O)C2CCCN2S(=O)(=O)c2ccc(Cl)cc2)cc1 (stereo not drawn) | 6% | -6% | 31% | 3% | 45µM* | x
Cc1[nH]c2ccccc2c1C(c1ccncc1)N1CCN(c2ccccn2)CC1 (stereo not drawn) | u | -35% | u | u | 22µM* | 0%
COc1cc(C2C(C(C)=O)=C(C)Nc3ncnn32)ccc1O (stereo not drawn) | 6% | -1% | 28% | 2% | -1%[59 µM] | 4%
C=CCn1c2ccccc2c2n[nH]c(=S)nc21 | 40µM* | -32% | 9% | -35% | 10µM* | 0%
CC(=O)Nc1ccc(NC(=O)CSc2ncnc3sc(C)c(C)c23)cc1 | 26% | -6% | 2% | -11% | 10% | x
COc1ccc(C(=O)CCN2CCCCCC2)cc1 | u | -8% | 25% | -7% | 8.9µM* | 1%
CC(C)C(=O)NC(c1ccco1)c1ccc2cccnc2c1O (stereo not drawn) | 8% | 79µM* | 31% | x | 6%[59 µM] | u
COc1ccc2nc(C)cc(SCC(NC(C)=O)C(=O)OC(C)C)c2c1 (stereo not drawn) | -25% | -6% | 49% | -2% | 40µM* | -2%
O=C(O)CSc1ncnc2c1sc1nc(-c3ccccc3)c3c(c12)CCC3 | 5% | 50µM* | -34%[57 µM] | 50µM* | 40µM* | x
CCOc1ccc(C2C(=O)N(C3CCCCC3)CC(=O)N2CCc2ccccc2)cc1OC (stereo not drawn) | x | -21% | 19% | -5% | 5%[59 µM] | x
CCCCc1nn2c(=O)cc(COC(=O)c3ccccc3NC(=O)c3ccccc3OC)nc2s1 | x | -5% | 20% | 1% | 13%[59 µM] | x
NS(=O)(=O)c1ccc(N=Nc2c(O)c(C(=O)O)cc3ccccc23)cc1 | u | u | u | 40µM* | 34%[0.501 µM] | -25%
CC(=O)Nc1ccc(S(=O)(=O)Nc2cc([N+](=O)[O-])ccc2C)cc1 | 20% | 10µM* | u | -18% | u | -3%
CN1CCN(C(=S)NC(=O)c2ccccc2Cl)CC1 | -28% | -10% | -9% | -23% | 50µM* | x
Cc1ccc(N2C(=O)C3ON(c4ccccc4)C(CC(C)C)C3C2=O)cc1 (stereo not drawn) | 21% | -2% | 61% | 1% | 10% | 2%
O=C1CN(c2ccccc2)C(=S)N1C(=O)c1ccccc1 | 50µM* | -22% | 0% | 5% | x | 3%
Cc1ccc(NC(=O)CSc2nc(N)cc(=O)[nH]2)cc1S(=O)(=O)N1CCCCC1 | x | -12% | 30%[57 µM] | x | x | -1%
CCCCC(=O)Nc1nc2c(OC)cc([N+](=O)[O-])cc2s1 | 13% | -18% | 35% | -12% | 0% | -8%
COc1ccc(N2CCN(C3CCCN(S(=O)(=O)c4ccc(C)cc4C)C3)CC2)cc1 (stereo not drawn) | 3% | 32µM* | u | 25µM* | 35µM* | x
CN(Cc1ccccc1)C(=O)Nc1ccc2c(c1)N(C)C(=O)c1ccccc1S2 | x | -27% | 46% | -26% | u | x

Source: PubChem BioAssay (National Center for Advancing Translational Sciences (NCATS))
